Only some compounds are listed: those with a hit (about 22% of all), similar ones and a draw of the others.
CYP2C9 act: increases human cytochrome P450 2C9 activity | P11712 | recombinant CYP2C9, luciferin-H conversion, luminescence; hits give high values; factor 1 = untreated enzyme, 0 = blocked | activation factor at 5 µM | 1.4% of 96,000 active | AID 1024;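 active = activation factor of 2 or more for CYP2C9 at a 5 µM dose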;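 also: 0 = sulfaphenazole-blocked wells and 1 = vehicle-only wells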
Target sequence (P11712 whole entry, looked up): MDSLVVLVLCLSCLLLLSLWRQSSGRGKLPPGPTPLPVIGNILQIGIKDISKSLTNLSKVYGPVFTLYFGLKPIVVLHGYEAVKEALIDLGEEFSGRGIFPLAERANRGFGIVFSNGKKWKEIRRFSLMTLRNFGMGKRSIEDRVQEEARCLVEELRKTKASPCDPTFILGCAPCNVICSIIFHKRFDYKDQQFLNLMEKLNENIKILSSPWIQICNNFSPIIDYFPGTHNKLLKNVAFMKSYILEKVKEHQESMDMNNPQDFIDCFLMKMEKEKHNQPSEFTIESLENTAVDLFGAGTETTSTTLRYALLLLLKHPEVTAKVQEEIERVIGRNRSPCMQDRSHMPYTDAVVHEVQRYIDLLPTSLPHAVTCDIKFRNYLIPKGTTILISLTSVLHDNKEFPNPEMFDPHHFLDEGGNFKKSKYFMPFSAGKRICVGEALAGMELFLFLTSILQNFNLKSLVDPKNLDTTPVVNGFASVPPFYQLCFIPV
CYP2C19 inhib: inhibitors of human CYP2C19. P33261. AID 778. 21% of 96,000 active. inhibition, % at 5 µM. CYP2C19 Supersomes, luciferin-H EGE luminescence, 30 min;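 active = CYP2C19 inhibition above a set limit at 5 µM in the primary screen, cut at about 50% in these data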;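 also: plate controls were negative control wells for no effect and 2.5 mM tranylcypromine positive control for full effect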
CYP2C9 inh: human CYP2C9 inhibition; CYP2C9 Supersomes, luciferin-H conversion, luminescence; 20% of 96,000 active; inhibition, % at 5 µM; P11712;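 active = blocking of liver enzyme CYP2C9 beyond about 50% at 5 µM, limit read from the data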
CYP2C19 activ: activators of human cytochrome P450 2C19; activation factor at 5 µM; 96,000 tested, under 10 active; recombinant CYP2C19, luciferin-H EGE luminescence; hits give high values; 0 = fully inhibited enzyme, 1 = untreated enzyme; P33261;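 active = activation factor of at least 2 at 5 µM in the primary screen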;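 also: 0 = wells with 2.5 mM tranylcypromine and 1 = vehicle-only wells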
Measles CPE: protection of cells from measles virus | Measles virus-infected cells, CPE protection, absorbance | protection (pct of control), % at 4 µM | 1.5% of 140,000 active; in the data active = protection mostly above about 24%, no sharp cut-off; inactive = mostly below about 26%
Numbers without * were called inactive; / = not tested or not shown.

SMILES	CYP2C9 act	CYP2C19 inhib	CYP2C9 inh	CYP2C19 activ	Measles CPE
Cc1cc(C)n2nc[n+](C)c2n1	0.8	2	20	1	18
COc1ccc(-c2noc(CSc3nc4ccccc4c(=O)n3-c3ccc(C)cc3)n2)cc1	0.3	63*	66*	0.4	21
Cc1ccc(C)c(NC2=C(Cl)C(=O)OC2OC(=O)c2ccco2)c1 (stereo unspecified)	0.4	76*	58*	0.2	16
O=c1[nH]c(CSc2nnc(-c3ccccc3)n2-c2ccccc2)nc2ccccc12	/	/	/	/	28*
Cc1ccccc1C(=O)c1cccn1CC(=O)NCc1ccc2c(c1)OCO2	0.3	62*	74*	0.4	2
Nc1ccc(Cl)cc1/C(=N/O)c1ccccc1	0.4	78*	56*	0.2	7
CCOc1ccc(NC(=O)CSc2nnc(-c3ccccc3)n2N)cc1	1	-9	2	1.1	19
COc1cc2c(cc1OC)CN(CC(=O)Nc1ccccc1C#N)CC2	0.4	55*	60*	0.5	1
CC(C)(C)C1CC=C2C(C#N)=C(N)C(C#N)(C#N)C(c3cccs3)C2C1 (stereo unspecified)	0.1	57*	90*	0.4	/
Cc1cccc(NC(=S)NCCN2CCOCC2)c1C	/	/	/	/	39*
Cn1c(C(C#N)C2=C(Cl)C(=O)N(c3ccccc3)C2=O)nc2ccccc21 (stereo unspecified)	0.1	78*	92*	0.2	10
Cc1ccc(C(C)C)c(OCCCN(C)Cc2ccccc2)c1	/	/	/	/	16
O=C(COc1ccc(Br)cc1Cl)NC(=S)N1CCc2ccccc21	/	/	/	/	6
CCC(C)C(=O)Nc1cc(C(=O)OC)cc(C(=O)OC)c1 (stereo unspecified)	0.4	22	61*	0.8	3
COc1ccc(N(C(=O)Cc2cccs2)C(C(=O)NC2CCCCC2)c2cccn2C)cc1 (stereo unspecified)	1.1	3	-8	1	7
Cn1c(=O)c2c(=O)cc(NNC(=O)C(C)(C)C)[nH]c2n(C)c1=O	0.6	1	37	1	18
O=C(c1ccccc1)n1c(=S)nc2ccccn21	0.6	79*	38	0.2	/
Cc1cccc(OCCCC(=O)Nc2ccc(Br)cc2)c1	0.6	59*	42	0.4	10
O=C(NCc1cccnc1)C1CCN(S(=O)(=O)N2CCOCC2)CC1	1	13	3	0.9	14
COc1ccc(Cl)cc1NC(=S)NCCc1c[nH]c2ccccc12	2.3*	92*	-130	0.1	11
O=C(CC(C(=O)O)c1ccccc1)Nc1ccccc1 (stereo unspecified)	/	/	/	/	15
CCCCSc1nnc(-c2ccc(NC(C)=O)cc2)n1C	/	/	/	/	11
CCOC(=O)N1CCN(S(=O)(=O)c2cc(Br)cc3c2N(C(=O)CC)CC3)CC1	1.1	-6	-6	1.1	14
Cc1sc2ncnc(NCc3ccco3)c2c1C	0.4	78*	61*	0.2	13
COc1ccc(CCNc2ccc(S(=O)(=O)N3CCCC3)cc2[N+](=O)[O-])cc1	/	/	/	/	25
SMILES	CYP2C9 act	CYP2C19 inhib	CYP2C9 inh	CYP2C19 activ	Measles CPE
O=C(OCc1ccccc1F)c1ccc2c(c1)-c1ccccc1C2=O	1	-10	0	1.1	12
C[C@@H]1NC(=O)[C@H](CCCN=C(N)N)NC(=O)c2cc([N+](=O)[O-])cc(I)c2NCCC[C@@H](C(N)=O)NC1=O	/	/	/	/	5
CCn1cc(SCC(=O)NCc2ccc3c(c2)OCO3)c2ccccc21	0.8	97*	23	0	17
CC(=O)c1cccc(-n2nnnc2SCC(=O)Nc2cccc(NC(=O)c3ccco3)c2)c1	0.4	82*	55*	0.2	8
C=CCOc1c(Br)cc(CNc2ccc(NC(=O)CCC)cc2)cc1OCC	0.3	54*	71*	0.5	5
COc1ccc(CCNC(=O)CN(c2ccccc2OC)S(C)(=O)=O)cc1OC	0.6	40	42	0.6	14
Cn1c(SCC(=O)N2c3ccccc3Sc3ccc(Cl)cc32)nnc1-c1ccco1	/	/	/	/	14
C=CCn1c(SCc2c(C(=O)OC)sc(N)c2C(=O)OC)nnc1-c1ccc(Br)cc1	0.1	72*	87*	0.3	3
Cc1ccc(NC(=O)Cn2nnc(C(=O)Nc3ccc(C)c(C)c3)c2N)cc1	1.6	6	-58	0.9	15
CCCCNC(=O)C12CCC(C)(C(=O)C1Br)C2(C)C (stereo unspecified)	/	/	/	/	5
COc1ccc(C(=O)/C=C/Nc2ccc([N+](=O)[O-])cc2)cc1	/	/	/	/	39
COc1cc(OC)cc(C(=O)Nn2cc(C(=O)Nc3ccc(F)cc3F)c3ccccc3c2=O)c1	/	/	/	/	11
O=C(NC1CCCC1)C(c1ccccn1)N(C(=O)c1csnn1)C1CCCCC1 (stereo unspecified)	/	/	/	/	3
CCOc1ccccc1N(CC(=O)OC)S(=O)(=O)c1ccccc1	0.3	51*	71*	0.5	8
CCOc1ccc(Br)cc1CC(=O)O	/	/	/	/	11
Cc1ccc(NC(=O)c2c(C(F)(F)F)nn(C)c2SCc2ccc(Cl)cc2)cc1C	0	65*	100*	0.4	17
COc1ccccc1N1CCN(C(=O)c2cc(-c3ccco3)on2)CC1	0.2	92*	76*	0.1	7
CCc1ccc(-c2nc(CN3CCC(C(=O)NCCc4ccc(OC)c(OC)c4)CC3)c(C)o2)cc1	0.6	19	38	0.8	/
Cc1cccc(C)c1Nc1nnc(SCC(=O)Nc2ncc(C(F)(F)F)cc2Cl)s1	/	/	/	/	10
CC1=C(OC(=O)c2ccccc2)C(C)(C)C(c2ccc(Br)cc2)OC1=O (stereo unspecified)	0.4	19	61*	0.8	12
O=C(Nc1nn[nH]n1)c1cccc(Oc2ccccc2)c1	1.1	-12	-11	1.1	3
O=C(c1ccc(CS(=O)(=O)c2ccc(Br)cc2)o1)N1CCOCC1	1.1	-4	-6	1	-1
CCN(CC)CCNC(=O)c1cc2c(-c3ccc(Cl)cc3)nn(C)c2s1	0.8	18	18	0.8	6
CCOC(=O)C1CCCN(S(=O)(=O)c2c(C)c(C)cc(C)c2C)C1 (stereo unspecified)	1.4	87*	-35	0.1	14
COC(=O)C1CCN(C(=O)CCCOc2ccccc2)CC1	0.9	87*	13	0.1	10
SMILES	CYP2C9 act	CYP2C19 inhib	CYP2C9 inh	CYP2C19 activ	Measles CPE
CN(C)c1ccc(/C=N/Nc2ccc(-n3ccnc3)nn2)cc1	0.3	62*	70*	0.4	1
COC(=O)CCc1nc2ccccc2[nH]c1=O	1.1	22	-6	0.8	1
Oc1ccccc1C1=Nc2ncnn2C(c2ccc(F)cc2)C1 (stereo unspecified)	0.5	57*	49	0.4	25
COc1ccc(C(C(=O)NC(C)(C)C)N(Cc2ccco2)C(=O)CCC(=O)Nc2cc(C)on2)cc1 (stereo unspecified)	0.3	38	69*	0.6	19
CCC(C(=O)NC(C)CCc1ccccc1)n1nc(C)n2c(cc3occc32)c1=O (stereo unspecified)	0.1	71*	87*	0.3	6
COc1ccc(CC(=O)Nc2c3c(nn2-c2cccc(C)c2C)CS(=O)C3)cc1OC (stereo unspecified)	0.9	79*	6	0.2	28
CC(C)C(=O)Nc1cccc(NC(=S)NC(=O)c2ccc(Cl)cc2)c1	1.3	31	-25	0.7	5
